The source of these data is PubChem BioAssay AID1508622 (National Center for Advancing Translational Sciences (NCATS), 2021).

The assay in a line: Confirmatory qHTS for Identification of Small Molecule Activators of Huntingtin-Antisense Promoter Activity. In outline:
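HEK293 luciferase reporter cells, 2,500/well, cultured 24 h, then exposed to compounds at up to 57.5 uM final for 24 h at 37C. Firefly luciferase luminescence read; normalized to vehicle (0%) and zero RLU (-100%).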
Background: qHTS replaces the single test concentration by a dilution series.

The source made the active and inactive calls. A call without a number means that no potency is given here. The call rests on the fitted dose curve; in most records, active means well fitted activation curve with a large enough effect; inconclusive means small, poorly fitted or top-dose-only effect; inactive means no such curve, though single readings can be large or run the other way.
Potency means the concentration at half of the fitted maximal effect.

For the compound `O=C(Nc1ccc(F)c(Cl)c1)C1CCN(S(=O)(=O)c2ccc3c(c2)CCCN3C(=O)C2CCC2)CC1`, the Potency entry is “inactive”. As to `CN1C(=O)c2ccccc2Sc2ccc(NC(=O)NCc3ccc(Cl)cc3)cc21`, the Potency result was “inactive”.

With `Cc1ccc(Cl)cc1N1CCN(C(=O)c2cccn2-c2nnc(N3CCCCC3)s2)CC1`, the Potency entry was “inactive”.

On to `COc1ccc(CCNc2ncnc3onc(C)c23)c(OC)c1`, for which the Potency entry was “inactive”. With `O=C(Nc1ccc(Cl)c(Cl)c1)N(Cc1c[nH]c2ccccc12)C1CCCCC1`, the Potency is 2.39 µM (active). For `COc1cc(OC)c(C2C=C(c3ccc(C)cc3)Nc3c(C(=O)Nc4ccccc4)cnn32)cc1OC` (stereo not given), the Potency entry is “inactive”. Next, `O=C(NCCc1nc2ccccc2n1CCCOc1ccc(Cl)cc1)C1CCCCC1`: “inactive”; `CCS(=O)(=O)N1CC(CC#N)(n2cc(-c3ncnc4[nH]ccc34)cn2)C1`: 30.1 µM (active). With `COc1ccccc1C(=O)Oc1c(Sc2ccccc2)c(C)nn1C(C)(C)C`, the Potency result is “inactive”. Take `CC(C)Oc1ccc(CNC(=O)C2CCN(C(=O)N3CCOc4ccc(Cl)cc43)CC2)cc1`: the Potency entry is “inactive”. Consider `CCN(C(=O)c1oc2ccc(S(=O)(=O)N3CCCCCC3)cc2c1C)c1ccccc1`, for which the Potency entry was “inactive”. For the compound `COc1cc2c(cc1OC)C(COc1ccc(C(C)C)cc1)N(C(=O)COc1ccccc1)CC2` (stereo not given), the Potency entry was “inactive”. In the case of `O=c1cc(-c2ccccc2)oc2cc(O)cc(O)c12`, the Potency is 26.9 µM (active). `CCN(c1ccccc1)S(=O)(=O)c1c(-c2ccc(C)cc2)csc1C(=O)OC`: the Potency result was “inactive”. With `COc1ccc(Nc2sc(C(=O)c3ccccc3)c(N)c2C(=O)Nc2cc(C)ccc2C)c(OC)c1`, the Potency entry was “inactive”.
